# Data from PubChem BioAssay (NCATS).
# A number with no mark means an inactive call. The source made the active and inactive calls. Calls come from the whole dose curve; as a rule, active = well fitted curve in the direction sought with a large enough effect; inconclusive = small, poorly fitted or top-dose-only effect, or another doubt; inactive = no such curve, though single readings can be large or run the other way.
# Biological target: Hexokinase-4 (Homo sapiens) + Glucokinase regulatory protein (Homo sapiens) (UniProt P35557+Q14397)
# Sequence (P35557 whole entry, looked up): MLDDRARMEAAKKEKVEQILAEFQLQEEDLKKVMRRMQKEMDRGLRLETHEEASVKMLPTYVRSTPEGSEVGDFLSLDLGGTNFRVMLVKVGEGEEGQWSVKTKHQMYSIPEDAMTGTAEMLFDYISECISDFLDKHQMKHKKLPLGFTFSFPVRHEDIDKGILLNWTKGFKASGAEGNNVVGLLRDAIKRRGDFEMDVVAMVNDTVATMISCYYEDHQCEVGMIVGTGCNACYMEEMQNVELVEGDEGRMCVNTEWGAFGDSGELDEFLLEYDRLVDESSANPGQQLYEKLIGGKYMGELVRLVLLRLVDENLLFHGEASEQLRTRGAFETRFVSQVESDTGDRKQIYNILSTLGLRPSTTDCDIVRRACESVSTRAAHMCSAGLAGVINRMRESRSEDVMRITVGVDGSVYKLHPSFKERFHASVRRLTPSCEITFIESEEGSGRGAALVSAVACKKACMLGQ
# Sequence (Q14397 whole entry, looked up): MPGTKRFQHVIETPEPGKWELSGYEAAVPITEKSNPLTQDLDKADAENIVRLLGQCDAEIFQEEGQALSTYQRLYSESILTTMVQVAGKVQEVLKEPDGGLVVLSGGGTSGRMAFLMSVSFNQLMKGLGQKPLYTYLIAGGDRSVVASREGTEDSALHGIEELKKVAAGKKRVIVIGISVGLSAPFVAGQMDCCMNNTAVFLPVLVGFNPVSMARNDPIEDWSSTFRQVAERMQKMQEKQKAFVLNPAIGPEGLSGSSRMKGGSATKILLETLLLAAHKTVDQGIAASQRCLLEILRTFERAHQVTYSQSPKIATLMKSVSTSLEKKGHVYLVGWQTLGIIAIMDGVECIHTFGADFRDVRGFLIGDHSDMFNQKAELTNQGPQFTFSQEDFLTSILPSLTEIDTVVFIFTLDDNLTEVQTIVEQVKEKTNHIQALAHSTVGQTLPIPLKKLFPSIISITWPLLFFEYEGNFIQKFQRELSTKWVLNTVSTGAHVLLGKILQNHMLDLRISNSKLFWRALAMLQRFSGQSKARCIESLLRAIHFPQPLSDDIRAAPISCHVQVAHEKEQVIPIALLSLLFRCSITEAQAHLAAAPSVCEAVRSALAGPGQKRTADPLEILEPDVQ
# Experiment: qHTS assay for inhibitors of recombinant human GCK-GKRP interaction: Diaphorase-coupled assay (AID 743205)
# Conditions: G6PDH/diaphorase resorufin fluorescence; series mostly up to 57.5 µM; activity change, positive = activation: at the top concentration
# From the text: Glucokinase (GCK) is a glucose sensor in hepatocytes and pancreatic beta-cells. Hepatic GCK is regulated by glucokinase regulatory protein (GKRP), which is predominantly localized to the liver. GKRP binds to GCK inhibiting its activity in the fasting state while in the presence of glucose the GKRP is displaced. There is an additional layer of regulation by fructose 1-phosphate and fructose 6-phosphate, which inhibit and enhance the GCK-GKRP interaction, respectively. GCK plays a role in glucose homeostasis and there is an interest in the development of strategies to activate GCK to lower blood glucose levels in type 2 diabetes. To date the majority of effort has focused on direct activation of GCK and the assays developed herein look to activate GCK by inhibiting its binding to GKRP. A compound that inhibits the interaction of GCK with GKRP could be important for the treatment of diabetes and can also be used as a tool compound to further elucidate GCK-GKRP biology. To that end, we have developed a sensitive HTS biochemical assay where in GCK activity is coupled to G6PDH and Diaphorase to interrogate the GCK-GKRP interaction. This assay was screened against a small compound library to look for modulators of activity.
# 2 uL of substrate (columns 1-48) are dispensed into Greiner, black solid-bottom 1536-well assay plates. Compounds (23 nL) are then transferred via Kalypsys pin tool equipped with 1536-pin array (10 nL slotted pins, V&P Scientific, San Diego, CA). The library compounds are in columns 5-48 and columns 1-4 serve as controls with DMSO in columns 1 and 3 and 26 mM 1:1.5 fold serial of gluckokinase activator (GKA-EMD) in column 2 and 26 mM of the glucokinase activator (GKA-EMD) in column 4. Following addition of compound and a 20 minute incubation, 1 uL of enzyme mix (GST-GCK, FLAG-GKRP and diaphorase) is added to columns 1, 2, 4-48 and 1 uL of no enzyme mix (FLAG-GKRP and diaphorase) is added to column 3 and the fluorescent product resorufin generated from resazurin was monitored on a Viewlux (PerkinElmer, Shelton, CT, USA) with excitation at 525 nm and emission at 590 nm in kinetic mode where the plate was read every minute for 30 minutes. The final concentration of reagents in the reaction are 25 mM Hepes pH 7.6, 25 mM KCl, 2 mM MgCl2, 1.4 mM 2-mercaptoethanol, 0.025% BSA, 0.01% Tween-20, 0.15 mM NADP+, 5 mM glucose, 0.4 mM ATP, 4 U/ml G6PDH, 0.1 mM resazurin, 10 nM GST-GCK, 10 nM FLAG-GKRP, diaphorase (0.1 mg/mL). Data are normalized to DMSO-treated control columns with (maximum signal) and without (minimum signal) enzyme.
# Potency is the fitted concentration of half-maximal effect.
Compound,"activity change, positive = activation",Potency
CCCN1CCc2cccc3c2[C@H]1Cc1ccc(O)c(O)c1-3,-20.3%,–
CCCN(CCC)CCc1ccc(O)c(O)c1,-11.8%,–
NCCCP(=O)(O)O,0.0327%,–
CC(=O)NBr,3.44%,–
CN1CC[C@@]2(C)c3cc(O)ccc3N(C)C12 (stereo not given in full),-51.7%,–
CCCN1CCC[C@@H](c2cccc(O)c2)C1,0.43%,–
CC(C)[C@@]1(NC(=O)[C@@H]2C[C@@H]3c4cccc5[nH]cc(c45)C[C@H]3N(C)C2)O[C@@]2(O)[C@@H]3CCCN3C(=O)[C@H](Cc3ccccc3)N2C1=O,-8.61%,–
O=[N+]([O-])/C=C/c1ccc2c(c1)OCO2,-13.3%,–
C[C@@H]1O[C@H](C[N+](C)(C)C)CS1,0.228%,–
Cc1[nH]c2ccc(O)cc2c1CCN,-28.1%,–
COc1ccc2c(c1O)-c1cccc3c1[C@@H](C2)N(C)CC3,-27.9%,–
C[N+](C)(C)CC#CCN1CCCC1=O,-0.338%,–
CC1(C(=O)O)C2CCC(O2)C1(C)C(=O)O (stereo not given),1.48%,–
C[N+]1(C)C2CCC1CC(OC(=O)c1c[nH]c3ccccc13)C2 (stereo not given),0.184%,–
COc1ccc2c(c1)c(CCN1CCOCC1)c(C)n2C(=O)c1cccc(Cl)c1Cl,-9.23%,–
COc1ccc2c(c1)/C(=C/c1cnc[nH]1)C(=O)N2,-6.01%,–
CC(N)[C@H](O)c1ccc(O)c(O)c1 (stereo not given in full),-17.8%,–
CCCN1CC[C@@H]2c3cc(O)ccc3CC[C@@H]21,-12.3%,–
O=C1C=CC(=O)C=C1,0.498%,–
CN1C2CCC1CC(OC(c1ccccc1)c1ccccc1N)C2 (stereo not given),-1.08%,–

Compound,"activity change, positive = activation",Potency
NC(=O)c1ccc(OCC(O)CN2CC=C(c3ccc(F)cc3)CC2)cc1 (stereo not given),-1.8%,–
Clc1cc(I)cc(Cl)c1NC1=NCCN1,-1.48%,–
CCCC[N+]1(C)C2CC(OC(=O)[C@H](CO)c3ccccc3)CC1C1OC12 (stereo not given in full),-2.43%,–
C=CCN1CCc2cccc3c2[C@H]1Cc1ccc(O)c(O)c1-3,-14.3%,–
C[C@H](N)CN1CCc2ccc(Br)cc21,1.19%,–
CC(N)Cc1c[nH]c2ccc(O)cc12 (stereo not given),-34.3%,–
O=c1c2ccccc2[se]n1-c1ccccc1,–,14.1 µM (active)
C=CCN1CCC23c4c5ccc(O)c4O[C@H]2C(=O)CC[C@@]3(O)C1C5 (stereo not given in full),-4.12%,–
CO[C@H]1CC=C2CCN3CCC4=C(CC(=O)OC4)[C@]23C1,-6.51%,–
Cc1sc2ccccc2c1CC1=NCCN1,-2.37%,–
c1ccc2c(c1)[I+]c1ccccc1-2,-2.64%,–
NC(N)=Nc1ccc2[nH]c3c(c2c1)C[C@@]1(O)[C@H]2Cc4ccc(O)c5c4[C@@]1(CCN2CC1CC1)[C@H]3O5,-21%,–
CCCN1CCc2cc(O)cc3c2[C@H]1Cc1ccc(O)c(O)c1-3,-15.2%,–
C[C@H](N)Cc1cccc(C(F)(F)F)c1,0.868%,–
Oc1ccc2c3c1O[C@H]1c4[nH]c5ccccc5c4C[C@@]4(O)C(C2)N(CC2CC2)CCC314 (stereo not given in full),-9.88%,–
CC(Cc1ccc(OCC(=O)O)cc1)NCC(O)c1cccc(Cl)c1 (stereo not given),2.92%,–
COc1ccc2c(c1)C13CCCCC1C(C2)N(C)CC3 (stereo not given),-1.27%,–
CCN(CCCl)Cc1ccccc1Br,-2.06%,–
N#C/C(=C/c1ccc(O)c(O)c1)C(N)=S,-20.3%,–
N#CCCN,-0.574%,–
